These results are taken from PubChem BioAssay (EPA / NIEHS).

SMILES strings stand for the structures. Records with an inconclusive call do not appear. Activity calls are given as the source filed them. The calls were made as follows: active = hit-call score of the fitted dose curve at least 0.9, where 1 is the maximum; inconclusive = response in the unintended direction; inactive = score below 0.9.

Experiment [1] deals with 5-hydroxytryptamine receptor 2C (pig). Put plainly: NVS_GPCR_p5HT2C: NovaScreen (NVS) G Protein-Coupled Receptor Assay for pig Serotonin, 5-Hydroxytryptamine Receptor 2C (5HT2C) (AID 2283288). An outline of the steps:
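Radioligand displacement on membranes from pig choroid plexus, detected by filter scintillation counting after 1 h. Tested first at a single 25 uM in duplicate, then in concentration-response for actives; DMSO served as baseline.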

The target of experiment [2] is human Opioid Receptor Mu (Opiate Mu), OPRM1 (gene 4988) (UniProt P35372). Nature of the experiment: NVS_GPCR_hOpiate_mu: NovaScreen (NVS) G Protein-Coupled Receptor Assay for human Opioid Receptor Mu (Opiate Mu) (AID 2283290).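 Also: hits lower bound tracer signal versus DMSO meaning displacement of the ligand.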 An outline of the steps:
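Radioligand displacement binding on membranes from CHO cells expressing the receptor, 2.5 h after dosing, filter-based scintillation counting; loss of signal vs DMSO baseline. Screened in duplicate at 25 uM, actives then run in concentration series.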

Experiment [3] addresses rat Adrenergic, Alpha 1, Non-selective Receptor (Adra1), Adra1a (gene 29412) (UniProt P43140). Nature of the experiment: NVS_GPCR_rAdra1_NonSelective: NovaScreen (NVS) G Protein-Coupled Receptor Assay for rat Adrenergic, Alpha 1, Non-selective Receptor (Adra1) (AID 2283289). A digest of the protocol:
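Chemicals first screened in duplicate at 25 uM, then actives tested in concentration series up to 50 uM. Binding measured as displacement of radioligand from rat forebrain membrane receptors, 1 h, filtration with scintillation readout; DMSO baseline.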

Experiment [4] concerns the target rat Adrenergic Receptor, Alpha 2 (Adra2), Non-selective Binding, Adra2a (gene 25083) (UniProt P22909). Put plainly: NVS_GPCR_rAdra2_NonSelective: NovaScreen (NVS) G Protein-Coupled Receptor Assay for rat Adrenergic Receptor, Alpha 2 (Adra2), Non-selective Binding (AID 2283299). A digest of the protocol: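 Filter-based scintillation counting of radioligand binding to rat cortical membrane receptors, measured 1.25 hours post-dosing; loss of signal versus DMSO indicates displacement. Initial single-concentration duplicate at 25 uM, then concentration series.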

Experiment [5] deals with rat Histamine Receptor (H3), Hrh3 (gene 85268) (UniProt Q9QYN8). Nature of the experiment: NVS_GPCR_rH3: NovaScreen (NVS) G Protein-Coupled Receptor Assay for rat Histamine Receptor (H3) (AID 2283303). A digest of the protocol:
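Filter-binding radioligand competition on rat forebrain membranes, 1 h incubation; compounds screened at 25 µM in duplicate and followed in concentration series to 50 µM, loss of bound signal vs DMSO.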

The target of experiment [6] is rat Adrenergic, Alpha 1A Receptor (Adra1A), Adra1a (gene 29412) (UniProt P43140). Nature of the experiment: NVS_GPCR_rAdra1A: NovaScreen (NVS) G Protein-Coupled Receptor Assay for rat Adrenergic, Alpha 1A Receptor (Adra1A) (AID 2283296). A digest of the protocol: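 Filter radiodetection after 1 h competitive binding on CEC-pretreated rat cortical membranes. Duplicate single-point screening at 25 uM; active chemicals retested across concentration series.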
Chain of rat Adrenergic, Alpha 1A Receptor (Adra1A), Adra1a (gene 29412) (P43140 whole entry, looked up): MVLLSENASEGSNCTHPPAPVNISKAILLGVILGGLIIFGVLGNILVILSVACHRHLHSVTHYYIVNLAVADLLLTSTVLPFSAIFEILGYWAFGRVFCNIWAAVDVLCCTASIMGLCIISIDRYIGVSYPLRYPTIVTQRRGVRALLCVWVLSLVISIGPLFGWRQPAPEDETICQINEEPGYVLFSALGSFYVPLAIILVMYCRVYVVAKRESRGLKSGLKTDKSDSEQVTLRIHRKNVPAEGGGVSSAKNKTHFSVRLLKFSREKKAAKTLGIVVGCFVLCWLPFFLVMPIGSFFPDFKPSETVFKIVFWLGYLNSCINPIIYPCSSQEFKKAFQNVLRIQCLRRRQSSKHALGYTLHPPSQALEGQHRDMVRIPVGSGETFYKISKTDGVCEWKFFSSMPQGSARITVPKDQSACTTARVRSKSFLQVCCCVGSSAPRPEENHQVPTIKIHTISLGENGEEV

For experiment [7], the target named is rat Adrenergic Receptor, Beta (Adrb), Non-selective Binding, Adrb1 (gene 24925) (UniProt P18090). Put plainly: NVS_GPCR_rAdrb_NonSelective: NovaScreen (NVS) G Protein-Coupled Receptor Assay for rat Adrenergic Receptor, Beta (Adrb), Non-selective Binding (AID 2283298). A digest of the protocol: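 Rat cortical membranes incubated 1 h with beta-adrenergic radioligand and test chemical; bound ligand measured by filtration and scintillation counting. Screen at 25 uM duplicate, then concentration series with 50 uM maximum; loss of signal versus DMSO.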

A further experiment deals with Adra2b (gene 24174) (UniProt P19328). Nature of the experiment: NVS_GPCR_rmAdra2B: NovaScreen (NVS) G Protein-Coupled Receptor Assay for hybird cells Adrenergic, Alpha 2B Receptor (Adra2B) (AID 2283306). A digest of the protocol:
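Compounds screened first at 25 uM in duplicate, with actives followed up in concentration-response; specific radioligand displacement from hybrid neuroglioma/blastoma cell membrane preparations measured by filter scintillation counting after 1 h, normalized to DMSO.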

The target of experiment [8] is rat Opioid Receptor, Non-selective Sodium (Na+) Binding, Oprm1 (gene 25601) (UniProt P33535). Nature of the experiment: NVS_GPCR_rOpiate_NonSelectiveNa: NovaScreen (NVS) G Protein-Coupled Receptor Assay for rat Opioid Receptor, Non-selective Sodium (Na+) Binding (AID 2283311). An outline of the steps:
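Filtration radioligand binding on rat forebrain membrane preparations, read 1.5 h after dosing. Single-concentration 25 µM primary screen in duplicate, followed by singleton concentration series to 50 µM max for actives; DMSO baseline.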

Experiment [9] is described as follows: NVS_IC_rCaDHPRCh_L: NovaScreen (NVS) Ion Channel Assay for rat Calcium Channel, Type L, Dihydropyridine Site (CaDHPRCh_L) (AID 2283320). An outline of the steps: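 Rat cortex membrane preparation; dihydropyridine-site radioligand displacement read 1 h post-dose by filtration and scintillation. Primary single-point screen 25 uM in duplicate, then concentration series to 50 uM maximum; DMSO as negative control.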

Experiment [10] addresses rat Somatostatin Receptor (SST), Sstr1 (gene 25033) (UniProt P28646). Put plainly: NVS_GPCR_rSST: NovaScreen (NVS) G Protein-Coupled Receptor Assay for rat Somatostatin Receptor (SST) (AID 2283314). A digest of the protocol:
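Single-concentration duplicate screen (25 uM), then concentration-response up to 50 uM for chemicals passing a threshold such as 30% inhibition. Membranes came from rat forebrain. Binding was measured 1 h post-dose by filter radiodetection and scintillation, relative to DMSO.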

Experiment [11] has as its target rat Neonicotinoid receptor (NNR), Chrna7 (gene 25302) (UniProt Q05941). Nature of the experiment: NVS_LGIC_rNNR_BungSens: NovaScreen (NVS) Ligand-Gated Ion Channel Assay for rat Neonicotinoid receptor (NNR) (AID 2283315). An outline of the steps:
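Rat cortical membrane preparation incubated 2.5 h with tritiated or iodinated radioligand and test chemical. Bound radioactivity was filtered and counted by scintillation, and displacement was analysed against DMSO.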

For experiment [12], the target named is rat Opioid Receptor, Non-selective Binding, Oprm1 (gene 25601) (UniProt P33535). Nature of the experiment: NVS_GPCR_rOpiate_NonSelective: NovaScreen (NVS) G Protein-Coupled Receptor Assay for rat Opioid Receptor, Non-selective Binding (AID 2283318). An outline of the steps: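 Filter-based radioligand displacement using rat forebrain membrane preparations, measured 1.5 h post-dosing. Single-concentration duplicate screen at 25 uM, follow-up in concentration series; activity taken as signal loss relative to DMSO.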
Chain of rat Opioid Receptor, Non-selective Binding, Oprm1 (gene 25601) (P33535 whole entry, looked up): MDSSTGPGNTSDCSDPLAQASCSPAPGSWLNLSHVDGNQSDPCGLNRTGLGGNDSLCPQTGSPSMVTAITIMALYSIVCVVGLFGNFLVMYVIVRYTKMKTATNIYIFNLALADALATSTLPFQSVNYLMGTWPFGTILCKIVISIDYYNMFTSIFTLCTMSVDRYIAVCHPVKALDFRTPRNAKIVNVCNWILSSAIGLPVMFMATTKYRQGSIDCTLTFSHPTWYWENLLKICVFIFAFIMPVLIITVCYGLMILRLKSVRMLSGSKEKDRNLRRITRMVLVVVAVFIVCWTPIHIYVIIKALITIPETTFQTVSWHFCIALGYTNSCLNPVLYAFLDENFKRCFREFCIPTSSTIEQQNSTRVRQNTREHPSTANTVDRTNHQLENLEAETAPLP

The target of experiment [13] is mouse Cholecystokinin, CCK2 Receptor (CCKB), Cckbr (gene 12426) (UniProt P56481). Put plainly: NVS_GPCR_mCKKBCentral: NovaScreen (NVS) G Protein-Coupled Receptor Assay for mouse Cholecystokinin, CCK2 Receptor (CCKB) (AID 2283293). An outline of the steps: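 Mouse forebrain membrane preparation incubated 2 h with chemical and radioligand; bound radioactivity counted after filtration. Single-concentration duplicate screen at 25 uM, then concentration series to 50 uM max for hits, DMSO as baseline.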

Experiment [14] addresses rat Gamma-Aminobutyric Acid Type B Receptor (GABBR), Gabbr1 (gene 81657) (UniProt Q9Z0U4). Put plainly: NVS_GPCR_rGABBR: NovaScreen (NVS) G Protein-Coupled Receptor Assay for rat Gamma-Aminobutyric Acid Type B Receptor (GABBR) (AID 2283301). A digest of the protocol:
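Rat cortical membrane preparation, competitive radioligand binding for 1 h with filtration and scintillation readout. Actives from duplicate single-point 25 uM screening proceeded to concentration series with 50 uM top concentration.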

In the next experiment the test system is NCBI gene 24521. Nature of the experiment: NVS_IC_rKATPCh: NovaScreen (NVS) Ion Channel Assay for rat Potassium Channel, ATP-Sensitive (KATPCh) (AID 2283319). A digest of the protocol: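 Primary duplicate screen at 25 uM, then singleton concentration series to 50 uM maximum, in a rat cortex membrane radioligand displacement assay. Binding measured by filtration and scintillation 2 h post-dose; DMSO baseline.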

In experiment [15] the target is rat Serotonin, 5-Hydroxytryptamine Receptor (5HT), Non-Selective Binding, Htr1a (gene 24473) (UniProt P19327). Put plainly: NVS_GPCR_r5HT_NonSelective: NovaScreen (NVS) G Protein-Coupled Receptor Assay for rat Serotonin, 5-Hydroxytryptamine Receptor (5HT), Non-Selective Binding (AID 2283295). A digest of the protocol:
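Rat cortex membrane preparation incubated 1 h with radioligand and test chemical; bound radioactivity counted after filtration. Screening began in duplicate at 25 uM with concentration-series follow-up; fitting relative to DMSO.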

Chain of rat Adrenergic, Alpha 1, Non-selective Receptor (Adra1), Adra1a (gene 29412) (P43140 whole entry, looked up): as the sequence (P43140 whole entry, looked up) above
Chain of human Opioid Receptor Mu (Opiate Mu), OPRM1 (gene 4988) (P35372 whole entry, looked up): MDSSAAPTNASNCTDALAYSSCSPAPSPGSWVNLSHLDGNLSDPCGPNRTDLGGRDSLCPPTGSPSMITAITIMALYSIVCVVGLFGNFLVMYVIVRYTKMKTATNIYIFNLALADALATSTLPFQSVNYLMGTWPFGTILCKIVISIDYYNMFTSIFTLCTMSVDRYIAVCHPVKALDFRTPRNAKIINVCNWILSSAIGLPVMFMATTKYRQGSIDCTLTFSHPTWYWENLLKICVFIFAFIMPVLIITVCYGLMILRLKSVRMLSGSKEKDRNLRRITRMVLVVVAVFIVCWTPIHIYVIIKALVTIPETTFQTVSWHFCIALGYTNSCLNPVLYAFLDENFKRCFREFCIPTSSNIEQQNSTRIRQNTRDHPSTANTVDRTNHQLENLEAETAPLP
Chain of rat Adrenergic Receptor, Alpha 2 (Adra2), Non-selective Binding, Adra2a (gene 25083) (P22909 whole entry, looked up): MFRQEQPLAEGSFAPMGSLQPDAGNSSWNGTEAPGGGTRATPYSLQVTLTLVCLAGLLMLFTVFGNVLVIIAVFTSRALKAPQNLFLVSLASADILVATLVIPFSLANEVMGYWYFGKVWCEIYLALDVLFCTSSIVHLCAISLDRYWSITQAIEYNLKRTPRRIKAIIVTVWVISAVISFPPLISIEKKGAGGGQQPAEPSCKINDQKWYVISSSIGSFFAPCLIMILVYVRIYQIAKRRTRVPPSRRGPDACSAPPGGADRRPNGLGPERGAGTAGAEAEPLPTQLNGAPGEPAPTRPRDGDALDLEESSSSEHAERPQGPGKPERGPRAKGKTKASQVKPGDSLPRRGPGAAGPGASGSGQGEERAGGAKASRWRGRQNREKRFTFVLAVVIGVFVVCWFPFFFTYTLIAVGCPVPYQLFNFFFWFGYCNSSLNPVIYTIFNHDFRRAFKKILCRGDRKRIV
Chain of Adra2b (gene 24174) (P19328 whole entry, looked up): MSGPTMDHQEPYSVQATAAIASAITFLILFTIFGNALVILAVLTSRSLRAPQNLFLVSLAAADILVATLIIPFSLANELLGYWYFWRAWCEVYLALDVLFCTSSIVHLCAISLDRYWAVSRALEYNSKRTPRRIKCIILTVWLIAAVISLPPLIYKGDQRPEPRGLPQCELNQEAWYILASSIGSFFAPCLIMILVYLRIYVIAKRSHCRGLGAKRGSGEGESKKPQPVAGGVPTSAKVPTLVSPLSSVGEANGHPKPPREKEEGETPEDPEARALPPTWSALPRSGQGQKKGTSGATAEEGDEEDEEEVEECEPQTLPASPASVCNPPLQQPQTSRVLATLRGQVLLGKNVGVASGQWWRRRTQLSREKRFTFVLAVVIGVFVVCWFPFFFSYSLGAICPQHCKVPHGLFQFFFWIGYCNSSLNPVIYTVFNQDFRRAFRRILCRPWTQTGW
Chain of rat Opioid Receptor, Non-selective Sodium (Na+) Binding, Oprm1 (gene 25601) (P33535 whole entry, looked up): as the sequence (P33535 whole entry, looked up) above
Chain of rat Histamine Receptor (H3), Hrh3 (gene 85268) (Q9QYN8 whole entry, looked up): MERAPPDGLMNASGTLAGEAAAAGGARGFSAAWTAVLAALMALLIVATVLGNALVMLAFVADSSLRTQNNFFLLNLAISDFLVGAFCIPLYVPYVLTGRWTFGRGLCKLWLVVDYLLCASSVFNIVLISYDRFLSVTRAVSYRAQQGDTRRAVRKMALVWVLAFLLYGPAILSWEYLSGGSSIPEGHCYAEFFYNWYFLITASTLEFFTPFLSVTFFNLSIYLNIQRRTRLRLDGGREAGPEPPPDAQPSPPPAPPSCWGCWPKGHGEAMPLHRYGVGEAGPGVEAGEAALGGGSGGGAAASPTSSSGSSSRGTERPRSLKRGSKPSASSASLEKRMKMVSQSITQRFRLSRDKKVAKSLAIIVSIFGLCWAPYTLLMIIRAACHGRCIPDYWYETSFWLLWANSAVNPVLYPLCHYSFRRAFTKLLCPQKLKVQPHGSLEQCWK
Chain of rat Somatostatin Receptor (SST), Sstr1 (gene 25033) (P28646 whole entry, looked up): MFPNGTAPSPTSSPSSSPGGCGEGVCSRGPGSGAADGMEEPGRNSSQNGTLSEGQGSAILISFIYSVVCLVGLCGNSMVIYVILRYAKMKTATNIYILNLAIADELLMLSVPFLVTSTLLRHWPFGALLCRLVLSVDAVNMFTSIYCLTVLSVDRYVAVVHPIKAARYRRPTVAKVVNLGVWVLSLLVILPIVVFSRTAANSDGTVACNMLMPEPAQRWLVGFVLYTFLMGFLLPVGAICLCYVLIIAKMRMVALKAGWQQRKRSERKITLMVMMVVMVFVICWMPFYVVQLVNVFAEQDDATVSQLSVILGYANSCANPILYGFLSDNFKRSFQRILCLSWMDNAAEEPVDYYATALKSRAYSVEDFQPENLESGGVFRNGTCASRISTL
Chain of rat Gamma-Aminobutyric Acid Type B Receptor (GABBR), Gabbr1 (gene 81657) (Q9Z0U4 whole entry, looked up): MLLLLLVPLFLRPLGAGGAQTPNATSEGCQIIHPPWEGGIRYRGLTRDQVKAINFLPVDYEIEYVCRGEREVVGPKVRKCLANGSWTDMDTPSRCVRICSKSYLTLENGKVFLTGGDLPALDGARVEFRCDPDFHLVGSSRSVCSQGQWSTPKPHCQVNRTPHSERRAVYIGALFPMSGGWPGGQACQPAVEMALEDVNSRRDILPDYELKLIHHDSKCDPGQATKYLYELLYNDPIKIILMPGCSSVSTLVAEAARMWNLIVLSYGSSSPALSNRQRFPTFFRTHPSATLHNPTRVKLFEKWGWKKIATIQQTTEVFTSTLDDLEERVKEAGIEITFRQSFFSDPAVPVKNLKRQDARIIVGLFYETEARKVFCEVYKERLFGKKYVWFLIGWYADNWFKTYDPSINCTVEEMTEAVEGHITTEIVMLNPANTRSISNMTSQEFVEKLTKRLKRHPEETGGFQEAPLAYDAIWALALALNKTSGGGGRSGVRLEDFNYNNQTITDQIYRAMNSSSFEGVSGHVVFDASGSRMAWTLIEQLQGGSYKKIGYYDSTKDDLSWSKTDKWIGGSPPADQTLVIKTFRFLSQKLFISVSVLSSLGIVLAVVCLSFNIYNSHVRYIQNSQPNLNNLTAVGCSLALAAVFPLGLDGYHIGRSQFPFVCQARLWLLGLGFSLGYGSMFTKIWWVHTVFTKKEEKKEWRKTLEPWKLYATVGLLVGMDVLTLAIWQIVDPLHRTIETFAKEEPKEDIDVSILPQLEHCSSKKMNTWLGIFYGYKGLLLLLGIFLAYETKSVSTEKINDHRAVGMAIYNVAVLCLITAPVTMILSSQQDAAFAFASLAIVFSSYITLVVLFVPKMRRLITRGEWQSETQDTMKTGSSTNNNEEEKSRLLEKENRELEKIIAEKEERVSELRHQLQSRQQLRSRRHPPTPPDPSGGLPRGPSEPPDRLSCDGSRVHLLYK

Consider `Fc1ccccc1[C@@H](F)COC1CCC(Nc2ncnc3[nH]ncc23)CC1` (stereo partly drawn), for which, in experiment [1], the AC50 is 7.93 µM (active).
As for `CCCCCCc1ccc(O)cc1O`, in experiment [1], the AC50 was 16.7 µM (active). Further, the outcome in [2] was inactive.
As for `CC[C@H]1OC(=O)[C@H](C)[C@@H](O[C@H]2C[C@@](C)(OC)[C@@H](O)[C@H](C)O2)[C@H](C)[C@@H](O[C@@H]2O[C@H](C)C[C@H](N(C)C)[C@H]2O)[C@](C)(O)C[C@@H](C)C(=O)[C@H](C)[C@@H](O)[C@]1(C)O`, the molecule was called inactive in [3].
As for `Nc1ccc(Nc2ccccc2)cc1`, the figures for the AC50 in [3], in [4] and in [5] were 32.3 µM (active), 25 µM (active) and 16.9 µM (active), respectively.
Consider `CCOC(=O)c1ccc(C2CCC(NC[C@H](O)COc3ccc(O)c(NS(C)(=O)=O)c3)CC2)cc1` (stereo partly drawn), for which the AC50 in experiment [1] was 19.5 µM (active); in [6] it was 11.5 µM (active); in [7], 8.67 µM (active); in experiment [5], 23.4 µM (active); with Adra2b (gene 24174), 23.4 µM (active); in experiment [9], 18.4 µM (active). The molecule was classed as inactive in experiment [2] and in experiment [8].
`CC(C)(O)c1coc(S(=O)(=O)NC(=O)Nc2c3c(cc4c2CCC4)CCC3)c1`: in experiment [1], the AC50 is 25 µM (active).
Regarding `COc1cccc(-c2ccc(/C=C\CN3CCCCCC3)cc2Cl)c1`, the AC50 was 11.8 µM (active) in [1]; 15.2 µM (active) in experiment [3]; 12.3 µM (active) in experiment [2]; 2.99 µM (active) in experiment [4]; 10.1 µM (active) in [5]; 4.39 µM (active) in the experiment with Adra2b (gene 24174). Besides, the figures for the AC50 in [8], in [12] and in experiment [9] were 15.2 µM (active), 11.2 µM (active) and 0.555 µM (active), respectively. Besides, the call in [6], in [10] and in experiment [11] was inactive.
Consider `Cn1c(=O)c2c(ncn2C)n(C)c1=O`, for which the result in [1] was inactive.
As to `CCc1cc(SCc2sc(-c3ccc(C(F)(F)F)cc3)nc2CN2CCN(c3ccc(OC)cc3)CC2)ccc1OCC(=O)O`, the molecule was called inactive in experiment [3], in [14], in [10] and in experiment [12]. In addition, the AC50 was 4.54 µM (active) in [2], 35.3 µM (active) in experiment [13], 35.9 µM (active) with NCBI gene 24521 and 15.9 µM (active) in experiment [9].
For the molecule `Cc1ccc(C)c(O)c1`, in experiment [3], the molecule was called inactive.
Regarding `O=c1[nH]c2ccc(S(=O)CCN3CCC(Cc4ccc(F)cc4)CC3)cc2o1` (stereo not drawn), the AC50 was 1.07 µM (active) in experiment [3]; 5.88 µM (active) in experiment [15]; 3.25 µM (active) in [6]; 1.88 µM (active) in experiment [4]; 0.609 µM (active) with Adra2b (gene 24174). In addition, the call in experiment [7] was inactive.
For `CC[C@H]1CC[C@H](NCc2cc3c(cc2OC)[C@H]2C[C@H]2C(=O)N3C)[C@H](c2ccccc2)N1`, the AC50 in [3] is 17.5 µM (active); in experiment [2] it was 5.7 µM (active); in experiment [4], 13.3 µM (active); in [5], 15 µM (active); with Adra2b (gene 24174) it was 12.3 µM (active); in experiment [8], 2.83 µM (active). The AC50 in experiment [12] was 2.58 µM (active). Further, the outcome in experiment [14] and in experiment [11] was inactive.

As usually defined, the AC50 is the midpoint of the concentration-response curve, whichever way the signal moves.
